Our source for the ΔTm values is ChEMBL document CHEMBL5308504, “Tm Shift (DSF) assay results for EUbOPEN Chemogenomics Library” (2023).

Settings in all cases: Compound concentration 20.0 uM, Protein concentration 2.0 uM, Result type QC Liability
The target in assay [1] is Tyrosine-protein kinase ABL1 (Homo sapiens) (UniProt P00519).
Assay [2] concerns the target Cyclin-dependent kinase 2 (Homo sapiens) (UniProt P24941).
Assay [3] concerns the target Casein kinase I isoform delta (Homo sapiens) (UniProt P48730).
Assay [4] deals with Glycogen synthase kinase-3 beta (Homo sapiens) (UniProt P49841).
In assay [5] the target is Mitogen-activated protein kinase 1 (Homo sapiens) (UniProt P28482).
For assay [6], the target named is T1, Aurora kinase A (Homo sapiens) (UniProt O14965).
T1 sequence (whole entry): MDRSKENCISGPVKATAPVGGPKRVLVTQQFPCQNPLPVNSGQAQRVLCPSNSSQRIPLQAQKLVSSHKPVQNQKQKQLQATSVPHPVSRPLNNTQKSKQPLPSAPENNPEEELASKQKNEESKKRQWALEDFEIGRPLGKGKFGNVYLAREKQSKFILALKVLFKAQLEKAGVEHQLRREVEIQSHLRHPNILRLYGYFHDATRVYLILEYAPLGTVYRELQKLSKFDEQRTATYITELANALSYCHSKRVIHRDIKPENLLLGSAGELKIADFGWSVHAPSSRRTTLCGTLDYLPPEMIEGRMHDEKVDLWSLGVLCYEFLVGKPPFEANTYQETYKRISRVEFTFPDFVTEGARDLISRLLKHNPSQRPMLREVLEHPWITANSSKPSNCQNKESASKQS

Chain of Glycogen synthase kinase-3 beta (Homo sapiens) (P49841 whole entry, looked up): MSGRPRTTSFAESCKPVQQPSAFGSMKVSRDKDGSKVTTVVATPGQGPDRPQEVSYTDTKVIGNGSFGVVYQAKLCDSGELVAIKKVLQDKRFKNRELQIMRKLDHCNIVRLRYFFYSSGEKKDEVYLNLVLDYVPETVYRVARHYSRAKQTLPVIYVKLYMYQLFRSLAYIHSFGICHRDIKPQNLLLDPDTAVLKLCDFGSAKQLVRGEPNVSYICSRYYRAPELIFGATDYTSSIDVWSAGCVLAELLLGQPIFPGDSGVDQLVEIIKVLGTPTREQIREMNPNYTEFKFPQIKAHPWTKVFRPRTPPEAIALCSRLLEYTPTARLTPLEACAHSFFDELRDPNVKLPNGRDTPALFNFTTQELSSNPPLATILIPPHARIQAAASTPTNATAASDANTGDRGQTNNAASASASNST
Chain of Mitogen-activated protein kinase 1 (Homo sapiens) (P28482 whole entry): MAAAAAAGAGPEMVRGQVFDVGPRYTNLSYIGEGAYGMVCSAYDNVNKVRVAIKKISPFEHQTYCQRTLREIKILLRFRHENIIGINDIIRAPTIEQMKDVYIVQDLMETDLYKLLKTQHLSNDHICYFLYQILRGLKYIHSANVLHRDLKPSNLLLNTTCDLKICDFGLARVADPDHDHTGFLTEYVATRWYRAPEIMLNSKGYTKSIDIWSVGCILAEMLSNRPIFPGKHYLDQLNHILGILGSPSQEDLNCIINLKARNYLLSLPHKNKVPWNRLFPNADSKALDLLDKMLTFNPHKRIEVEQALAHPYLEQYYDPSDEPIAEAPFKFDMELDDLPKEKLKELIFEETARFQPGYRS
Chain of Tyrosine-protein kinase ABL1 (Homo sapiens) (P00519 whole entry): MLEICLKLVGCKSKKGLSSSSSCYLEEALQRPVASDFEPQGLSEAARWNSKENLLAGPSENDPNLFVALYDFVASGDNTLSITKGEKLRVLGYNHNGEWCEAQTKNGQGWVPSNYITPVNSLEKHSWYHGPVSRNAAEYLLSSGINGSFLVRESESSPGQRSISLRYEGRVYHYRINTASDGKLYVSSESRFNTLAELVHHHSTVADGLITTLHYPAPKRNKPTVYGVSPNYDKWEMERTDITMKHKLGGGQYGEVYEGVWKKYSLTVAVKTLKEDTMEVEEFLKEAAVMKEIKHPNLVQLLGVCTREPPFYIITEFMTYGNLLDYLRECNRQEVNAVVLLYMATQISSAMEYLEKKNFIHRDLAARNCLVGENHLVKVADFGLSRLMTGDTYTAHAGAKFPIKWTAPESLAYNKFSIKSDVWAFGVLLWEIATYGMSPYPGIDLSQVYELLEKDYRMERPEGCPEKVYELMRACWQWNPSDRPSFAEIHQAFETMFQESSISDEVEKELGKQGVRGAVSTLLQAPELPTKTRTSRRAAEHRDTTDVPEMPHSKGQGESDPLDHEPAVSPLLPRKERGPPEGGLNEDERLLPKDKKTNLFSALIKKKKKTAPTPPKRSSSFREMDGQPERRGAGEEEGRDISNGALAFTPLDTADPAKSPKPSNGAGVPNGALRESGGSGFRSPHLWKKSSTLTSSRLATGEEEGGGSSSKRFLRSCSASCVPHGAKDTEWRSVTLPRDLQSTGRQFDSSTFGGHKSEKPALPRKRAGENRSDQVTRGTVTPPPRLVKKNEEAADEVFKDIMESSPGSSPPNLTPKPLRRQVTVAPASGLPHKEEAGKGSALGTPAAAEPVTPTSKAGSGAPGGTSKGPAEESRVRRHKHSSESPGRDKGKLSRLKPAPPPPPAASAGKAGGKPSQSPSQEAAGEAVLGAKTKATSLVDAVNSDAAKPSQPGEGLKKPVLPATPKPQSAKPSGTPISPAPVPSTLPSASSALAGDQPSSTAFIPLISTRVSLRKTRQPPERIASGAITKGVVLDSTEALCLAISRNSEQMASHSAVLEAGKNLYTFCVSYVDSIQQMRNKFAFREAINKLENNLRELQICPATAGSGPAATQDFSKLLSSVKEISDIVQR
Chain of Casein kinase I isoform delta (Homo sapiens) (P48730 whole entry, looked up, canonical isoform): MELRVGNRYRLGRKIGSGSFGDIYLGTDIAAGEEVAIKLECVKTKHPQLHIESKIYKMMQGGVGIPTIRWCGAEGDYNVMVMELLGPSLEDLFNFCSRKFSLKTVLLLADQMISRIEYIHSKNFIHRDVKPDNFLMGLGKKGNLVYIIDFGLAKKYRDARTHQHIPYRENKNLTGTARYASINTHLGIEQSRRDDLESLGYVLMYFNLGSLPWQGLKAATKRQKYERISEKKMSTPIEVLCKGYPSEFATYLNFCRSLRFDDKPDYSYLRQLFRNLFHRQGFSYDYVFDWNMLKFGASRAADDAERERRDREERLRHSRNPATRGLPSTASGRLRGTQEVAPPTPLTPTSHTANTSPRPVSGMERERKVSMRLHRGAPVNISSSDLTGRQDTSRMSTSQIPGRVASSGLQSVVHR

A word on the ΔTm: it is the shift of the melting midpoint relative to a reference. Turning to `C[C@@H](COCCC(=O)N1CCN(c2ncc(C(F)(F)F)cn2)CC1)Nc1cn[nH]c(=O)c1C(F)(F)F`, the shift in melting temperature (ΔTm) was 0.32 °C in assay [1]; 0.9 °C in assay [2]; -0.05 °C in assay [3]; -0.82 °C in assay [4]; 0.42 °C in assay [5]; -0.45 °C in assay [6].
In the case of `CC(C)(C)C(=O)NCc1ccc(Cl)c(C(=O)Nc2ncc[nH]2)c1`, the shift in melting temperature (ΔTm) was 0.08 °C in assay [1]; 0.44 °C in assay [2]; -0.14 °C in assay [3]; 0.45 °C in assay [4]; -0.01 °C in assay [5]; -0.18 °C in assay [6].
For the compound `C=CC(=O)Nc1cccc(C)c1Nc1ncc2cc(-c3c(Cl)c(OC)cc(OC)c3Cl)ccc2n1`, the ΔTm in assay [1] was 0.49 °C; in assay [2], 0.87 °C; in assay [3] it was 0.34 °C; in assay [4], -1.24 °C; in assay [5], -3.69 °C; in assay [6] it was -2.08 °C.
As to `CN(C)[C@H]1CC[C@H](Nc2ncc3ncnc(Nc4ccc(F)c(Cl)c4)c3n2)CC1`, the thermal shift (ΔTm) in assay [1] was 3.21 °C; in assay [2], 1.27 °C; in assay [3], 1.07 °C; in assay [4] it was 1.75 °C; in assay [5], 0.51 °C; in assay [6], 0.2 °C.
On to `CCn1c(-c2nonc2N)nc2ccccc21`, for which the ΔTm in assay [1] turned out to be 0.33 °C; in assay [2] it was 0.64 °C; in assay [3] it was 0.5 °C; in assay [4], 4.22 °C; in assay [5] it was 0.41 °C; in assay [6], 1.84 °C.
With `COc1cc(-c2cncc(-c3ccc(N4CCN(C(C)C)CC4)cc3)c2C)cc(F)c1C(=O)N1CCCC1`, the ΔTm in assay [1] was 0.7 °C; in assay [2], 0.41 °C; in assay [3] it was 0.26 °C; in assay [4] it was -0.59 °C; in assay [5] it was 0.53 °C; in assay [6] it was -0.62 °C.
In the case of `CC(C)(C)c1cnc(CSc2cnc(NC(=O)C3CCN(CC(=O)NCCOCCOCCOCCNc4cccc5c4C(=O)N(C4CCC(=O)NC4=O)C5=O)CC3)s2)o1` (stereo not given), the ΔTm is -2.84 °C in assay [1]; 9.12 °C in assay [2]; 0 °C in assay [3]; 10.8 °C in assay [4]; 0.99 °C in assay [5]; 7.5 °C in assay [6].
For `COc1cc(Oc2nc(-c3ccc(NC(=O)C4CCOC4)cc3)nn3c(C)nc(C)c23)cc(OC)c1OC` (stereo not given), the ΔTm in assay [1] was 0.18 °C; in assay [2], 0.72 °C; in assay [3], 0.03 °C; in assay [4], -0.39 °C; in assay [5] it was 0.18 °C; in assay [6] it was 0.1 °C.
With `COC1(C#Cc2ccc(Cl)c(-c3ncc4c(n3)-c3sc(NC(C)=O)nc3CC4)c2)CCN(C)CC1`, the ΔTm in assay [1] is 0.87 °C; in assay [2], -0.1 °C; in assay [3], 1.14 °C; in assay [4], -0.95 °C; in assay [5], 0.03 °C; in assay [6], 0 °C.
Consider `CC(=O)O[C@H]1C(=O)[C@@]2(C)[C@H]([C@H](OC(=O)c3ccccc3)[C@]3(O)C[C@H](OC(=O)[C@H](O)[C@@H](NC(=O)c4ccccc4)c4ccccc4)C(C)=C1C3(C)C)[C@]1(OC(C)=O)CO[C@@H]1C[C@@H]2O`, for which the shift in melting temperature (ΔTm) in assay [1] was 0.38 °C; in assay [2], 0.99 °C; in assay [3], -0.22 °C; in assay [4] it was -0.02 °C; in assay [5], 0.57 °C; in assay [6], -0.14 °C.
For `Cc1nc(Nc2cnn(C3CCNCC3)c2)nc2c1N(C)C(=O)c1cc3ccccc3cc1N2C`, the ΔTm in assay [1] was 2.1 °C; in assay [2], -1.03 °C; in assay [3], 0.48 °C; in assay [4], -0.49 °C; in assay [5] it was 0.6 °C; in assay [6], 1.73 °C.
On to `Cc1nc2ccccc2c(-c2ccc3c4c(ccnc24)CCO3)c1[C@H](OC(C)(C)C)C(=O)O`, for which the shift in melting temperature (ΔTm) in assay [1] is -0.44 °C; in assay [2] it was 0.2 °C; in assay [3], 0.28 °C; in assay [4], -0.88 °C; in assay [5], 0.3 °C; in assay [6] it was -0.03 °C.
On to `O=C(Nc1ccc(-n2nc(-c3cccnc3)cc2C(F)(F)F)cn1)c1ccc(-c2ccccc2)c(F)c1`, for which the ΔTm in assay [1] was -0.47 °C; in assay [2], -0.05 °C; in assay [3], -0.18 °C; in assay [4], -0.91 °C; in assay [5] it was 0.06 °C; in assay [6] it was 0.04 °C.
Regarding `COc1ccc(C(=O)N[C@H](C)c2cccc(C(=O)Nc3nc4c(s3)CN(C)CC4)c2)cc1C`, the shift in melting temperature (ΔTm) in assay [1] is 0.22 °C; in assay [2], 0.42 °C; in assay [3], 0.41 °C; in assay [4], -0.51 °C; in assay [5], 0.45 °C; in assay [6], 0.16 °C.
As for `CC(C)S(=O)(=O)c1ccccc1Nc1nc(N[C@@H]2CCCN(CCCCCCCNC(=O)COc3cccc4c3C(=O)N(C3CCC(=O)NC3=O)C4=O)C2)ncc1Cl` (stereo not given in full), the shift in melting temperature (ΔTm) in assay [1] was 8.06 °C; in assay [2], 4.21 °C; in assay [3], 3.26 °C; in assay [4] it was 11.1 °C; in assay [5], 3.07 °C; in assay [6], 10.6 °C.
Consider `Cn1c(Nc2c(Cl)cccc2Cl)nc2ccc3nc[nH]c(=O)c3c21`, for which the ΔTm in assay [1] stood at 9.85 °C; in assay [2], 0.91 °C; in assay [3], 0.64 °C; in assay [4], 1.08 °C; in assay [5], 0.09 °C; in assay [6], 1.49 °C.
Consider `Cc1cc(CN)cc(C)c1-c1ncn(C)c1-c1cncn1C`, for which the ΔTm in assay [1] is 0.16 °C; in assay [2], -0.16 °C; in assay [3], 0.37 °C; in assay [4], 0.19 °C; in assay [5], 0.11 °C; in assay [6], -0.37 °C.
In the case of `COCCN1CCN(CCn2ccc(Nc3ncc4c(n3)-c3c(nn(C)c3-c3ccccc3)C[C@H]4C)n2)CC1`, the ΔTm in assay [1] was 2.08 °C; in assay [2], 3.1 °C; in assay [3], 5.97 °C; in assay [4] it was 0.86 °C; in assay [5], 1.18 °C; in assay [6] it was 2.79 °C.
With `CN[C@@H](C)C(=O)N[C@H]1CN(C(=O)CC(C)C)CC[C@H]2CC[C@@H](C(=O)NC(c3ccccc3)c3ccccc3)N2C1=O`, the ΔTm was -0.01 °C in assay [1]; 0.45 °C in assay [2]; 0.05 °C in assay [3]; -0.59 °C in assay [4]; 0.19 °C in assay [5]; 0.17 °C in assay [6].
Regarding `Cc1cc(OCCC(C)(C)O)cc(C)c1-c1ccc(F)c2c1CC[C@H]2Oc1ccc2c(c1)OC[C@H]2CC(=O)O`, the ΔTm in assay [1] was -2.63 °C; in assay [2], -3.73 °C; in assay [3] it was -1.62 °C; in assay [4], -4.17 °C; in assay [5], -8.53 °C; in assay [6], -3.22 °C.
`CN1C(=O)Cc2ccc(-c3ccc(C[C@@H](C#N)NC(=O)[C@@H]4N[C@H]5CC[C@@H]4C5)c(F)c3)cc21`: the shift in melting temperature (ΔTm) in assay [1] was -0.52 °C; in assay [2], 0.33 °C; in assay [3], 0.17 °C; in assay [4], -0.31 °C; in assay [5], -0.2 °C; in assay [6] it was -0.07 °C.
Consider `Cn1cc(NC(=O)c2ccc3nc4n(c3c2)CCCNC4=O)nc1C(=O)NC1CCCC1`, for which the ΔTm is 1.61 °C in assay [1]; 0.41 °C in assay [2]; 0.38 °C in assay [3]; -0.59 °C in assay [4]; 0.46 °C in assay [5]; 0.5 °C in assay [6].
Regarding `N=C(N)NCCC[C@@H](NC(=O)C(c1ccccc1)c1ccccc1)C(=O)NCc1ccc(CNC(N)=O)cc1`, the ΔTm in assay [1] was 0.37 °C; in assay [2] it was 0.62 °C; in assay [3], 0.21 °C; in assay [4] it was -0.25 °C; in assay [5], 0.26 °C; in assay [6], 0.1 °C.
In the case of `CCOC(=O)CS(=O)(=O)c1ccc([C@@H](CO)NC(=O)c2cc3c(Cl)c(Cl)c(C)cc3n2C)cc1`, the ΔTm in assay [1] is -1.39 °C; in assay [2] it was 0.21 °C; in assay [3], 1.93 °C; in assay [4], -1.8 °C; in assay [5], 0.66 °C; in assay [6] it was -4.67 °C.
On to `CC(C)(O)CNC(=O)N1C(=O)N(c2cccc(C(F)(F)F)c2)C2=C(C(=O)CC2)[C@H]1c1ccc(C#N)cc1`, for which the shift in melting temperature (ΔTm) in assay [1] was 0.05 °C; in assay [2] it was 0.79 °C; in assay [3] it was 0.12 °C; in assay [4], 0.33 °C; in assay [5], -0.03 °C; in assay [6], 0.08 °C.
